# Results published in PubChem BioAssay (NCATS).
# Results filed as inconclusive are left out. Entries that show only a call come without a potency. Calls of active or inactive are those of the source. Unless noted, the call rests on the fitted dose curve; in most records, active means well fitted curve in the direction sought with a large enough effect; inconclusive means small, poorly fitted or top-dose-only effect, or another doubt; inactive means no such curve, though single readings can be large; an effect the other way counts as inactive or inconclusive.
# Columns and labels:
# [1] = qHTS assay for measurement of the activity of small molecule inhibitors on Zika virus induced Caspase-3 activity in human iPSC derived neural progenitor cells (hNPCs) (AID 1224857); further: nearly all actives have a fitted effect of over 65% in size
# Outline: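 Quantitative HTS format: human iPSC neural progenitors, 1 h compound pretreatment, ZIKV 2 FFU/cell for 6 h at 37 C. Percent inhibition derived from luminescent caspase-3/7 signal between uninfected and infected controls.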
# [2] = qHTS assay for measurement of the activity of small molecule inhibitors on Zika virus induced Caspase-3 activity in human astrocytoma cells (AID 1224859)
# Outline: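 Readout is luminescence from Caspase-Glo 3/7 added after a 6 h ZIKV infection (2 FFU/cell) of compound-pretreated (1 h) SNB-19 cells; data expressed as % inhibition versus uninfected and infected wells.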
# [3] = Natriuretic polypeptide receptor (hNpr1) antagonism - Pilot counterscreen GloSensor control cell line (AID 1347045; calls by dose curve; further: series mostly up to about 38 µM)
# Outline: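 HEK293 cGMP GloSensor cells preloaded 2 h with 2% GloSensor reagent, then compound 30 min before baseline luminescence read. Stimulated with 50 uM sodium nitroprusside, 20 min at room temperature, then read again; counterscreen for Npr1 antagonism.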
# [4] = target: Atrial natriuretic peptide receptor 1 (Homo sapiens) (UniProt P16066); assay: Natriuretic polypeptide receptor (hNpr1) antagonism - Pilot screen (AID 1347049; calls by dose curve;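 further: agonist-evoked cGMP luminescence read 20 min after hNppA addition; series mostly up to about 58 µM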)
# Chain of Atrial natriuretic peptide receptor 1 (Homo sapiens) (P16066 whole entry, looked up): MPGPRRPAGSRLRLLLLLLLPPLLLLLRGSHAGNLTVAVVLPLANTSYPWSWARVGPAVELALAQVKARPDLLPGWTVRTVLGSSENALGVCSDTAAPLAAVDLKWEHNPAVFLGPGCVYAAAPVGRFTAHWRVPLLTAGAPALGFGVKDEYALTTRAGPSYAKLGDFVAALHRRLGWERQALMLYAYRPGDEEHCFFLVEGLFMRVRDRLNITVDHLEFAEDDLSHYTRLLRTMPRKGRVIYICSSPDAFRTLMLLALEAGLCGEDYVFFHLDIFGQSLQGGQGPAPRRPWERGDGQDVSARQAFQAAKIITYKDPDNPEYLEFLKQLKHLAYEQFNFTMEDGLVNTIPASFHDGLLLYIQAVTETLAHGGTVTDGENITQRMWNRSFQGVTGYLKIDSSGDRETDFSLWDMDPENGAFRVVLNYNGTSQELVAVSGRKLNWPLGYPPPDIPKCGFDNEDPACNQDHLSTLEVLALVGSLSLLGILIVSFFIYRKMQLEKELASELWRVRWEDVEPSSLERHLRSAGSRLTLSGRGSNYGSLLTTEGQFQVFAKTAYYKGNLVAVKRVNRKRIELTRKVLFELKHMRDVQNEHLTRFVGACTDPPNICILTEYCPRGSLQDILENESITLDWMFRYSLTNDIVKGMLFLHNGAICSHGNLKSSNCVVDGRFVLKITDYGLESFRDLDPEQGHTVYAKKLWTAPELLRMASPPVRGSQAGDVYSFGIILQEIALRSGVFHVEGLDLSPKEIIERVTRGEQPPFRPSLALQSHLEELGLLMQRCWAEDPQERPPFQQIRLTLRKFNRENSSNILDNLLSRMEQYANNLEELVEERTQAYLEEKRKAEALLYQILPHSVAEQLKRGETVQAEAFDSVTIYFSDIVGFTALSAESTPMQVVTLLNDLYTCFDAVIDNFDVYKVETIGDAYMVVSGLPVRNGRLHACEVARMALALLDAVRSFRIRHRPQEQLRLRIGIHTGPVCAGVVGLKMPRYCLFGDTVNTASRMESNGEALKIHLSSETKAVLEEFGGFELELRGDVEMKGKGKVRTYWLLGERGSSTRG
# Outline: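 HEK293 cells co-expressing hNpr1 and the GloSensor pGS-40F cGMP luciferase sensor were preloaded with 2% GloSensor reagent for 2 h. Compounds were added for 30 min at room temperature, then cells were stimulated with 0.1 nM hNppA for 20 min before luminescence readout.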
# [5] = P-glycoprotein substrates identified in KB-8-5-11 adenocarcinoma cell line, qHTS therapeutic library screen (AID 1346987); further: nearly all actives have a fitted effect of over 65% in size; further: potency means the concentration at half of the fitted maximal effect
# Outline: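 KB-8-5-11, a colchicine-selected P-gp-overexpressing KB-3-1 subline, was grown without colchicine for the assay. Cells were seeded at 500 cells/well, dosed in concentration-response and incubated 72 h at 37 degree C, 5% CO2. Viability was read by CellTiter-Glo luminescence.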
# [6] = P-glycoprotein substrates identified in KB-3-1 adenocarcinoma cell line, qHTS therapeutic library screen (AID 1346986); further: nearly all actives have a fitted effect of over 60% in size
# Outline: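 Resistance attributable to P-gp was assessed by comparing AC50 in KB-8-5-11 with parental KB-3-1 and by tariquidar reversal. Cells were exposed 72 h and viability read by CellTiter-Glo.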
# [7] = target: Atrial natriuretic peptide receptor 2 (Homo sapiens) (UniProt P20594); assay: Natriuretic polypeptide receptor (hNpr2) antagonism - Pilot subtype selectivity assay (AID 1347050; calls by dose curve)
# Chain of Atrial natriuretic peptide receptor 2 (Homo sapiens) (P20594 whole entry, looked up): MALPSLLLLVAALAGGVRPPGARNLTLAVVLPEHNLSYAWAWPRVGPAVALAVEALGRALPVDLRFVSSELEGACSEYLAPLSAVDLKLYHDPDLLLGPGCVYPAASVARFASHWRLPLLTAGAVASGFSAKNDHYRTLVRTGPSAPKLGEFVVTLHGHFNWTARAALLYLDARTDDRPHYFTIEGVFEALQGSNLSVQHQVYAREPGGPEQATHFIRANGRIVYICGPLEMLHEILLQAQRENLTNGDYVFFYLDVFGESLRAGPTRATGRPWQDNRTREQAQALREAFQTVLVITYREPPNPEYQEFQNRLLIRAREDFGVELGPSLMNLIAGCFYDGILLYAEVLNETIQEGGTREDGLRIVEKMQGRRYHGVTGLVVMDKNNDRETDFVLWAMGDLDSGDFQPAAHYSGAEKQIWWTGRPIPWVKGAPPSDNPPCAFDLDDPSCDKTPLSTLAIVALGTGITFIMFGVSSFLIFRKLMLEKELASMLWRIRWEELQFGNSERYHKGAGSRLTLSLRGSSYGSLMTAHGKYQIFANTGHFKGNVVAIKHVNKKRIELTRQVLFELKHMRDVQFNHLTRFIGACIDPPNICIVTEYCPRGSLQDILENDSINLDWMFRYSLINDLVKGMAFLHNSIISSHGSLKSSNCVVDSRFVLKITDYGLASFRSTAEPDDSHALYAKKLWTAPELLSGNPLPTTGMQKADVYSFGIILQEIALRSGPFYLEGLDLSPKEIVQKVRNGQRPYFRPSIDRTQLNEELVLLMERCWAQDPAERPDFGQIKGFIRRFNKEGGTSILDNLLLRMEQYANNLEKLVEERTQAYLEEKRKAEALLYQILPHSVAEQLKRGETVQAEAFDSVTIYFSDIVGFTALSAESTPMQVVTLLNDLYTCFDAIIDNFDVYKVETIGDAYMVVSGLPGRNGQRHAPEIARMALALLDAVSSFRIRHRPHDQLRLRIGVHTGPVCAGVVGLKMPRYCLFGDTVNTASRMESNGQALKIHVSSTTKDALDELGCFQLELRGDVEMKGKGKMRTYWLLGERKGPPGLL
# Outline: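 cGMP-sensor HEK293/hNpr2 cells; 2% GloSensor reagent 2 h RT; compounds 30 min; baseline luminescence read; 1 nM hNppC agonist 20 min RT; final luminescence read by CCD camera. Antagonism = reduced post-agonist signal.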
Structure (SMILES),Potency [1],Potency [2],Potency [3],Potency [4],Potency [5],Potency [6],Potency [7]
CC(=O)SC1CC2=CC(=O)CC[C@]2(C)C2CC[C@@]3(C)C(CC[C@@]34CCC(=O)O4)C12 (some centres undefined),inactive,inactive,inactive,inactive,–,–,–
N[C@@H](Cc1ccc(O)c(I)c1)C(=O)O,inactive,inactive,inactive,inactive,–,–,–
CCCCCCCCCC[Si](C)(C)CCC(=O)NC(Cc1ccc(C)cc1)c1ccccc1 (centres undefined),inactive,inactive,inactive,inactive,–,–,–
C[C@](Cc1ccc(O)c(O)c1)(NN)C(=O)O,inactive,inactive,inactive,inactive,–,–,–
COc1cc([C@@H]2c3cc4c(cc3[C@H](O)C3COC(=O)[C@@H]32)OCO4)cc(OC)c1OC (some centres undefined),inactive,inactive,inactive,inactive,–,–,–
O=C(O)C1CCCNC1 (centres undefined),inactive,inactive,inactive,inactive,–,–,–
CN(C)S(=O)(=O)c1ccc2c(c1)/C(=C/c1cc3c([nH]1)CCCC3)C(=O)N2,inactive,inactive,–,–,6.51 µM (active),–,–
O=C(O)C1=CCCNC1,inactive,inactive,inactive,inactive,–,–,–
N#C/C(=C\c1ccc(O)c(O)c1)C(=O)NCCCNC(=O)/C(C#N)=C/c1ccc(O)c(O)c1,inactive,inactive,inactive,inactive,inactive,inactive,inactive
O=C1OC(=O)C2C3CCC(O3)C12 (centres undefined),inactive,inactive,inactive,inactive,–,–,–
NCCS(=O)O,inactive,inactive,inactive,inactive,–,–,–
CSC(=N)N,inactive,inactive,inactive,inactive,–,–,–
C[C@]12C=CC(=O)C=C1CC[C@@H]1C2=CC[C@]2(C)[C@@H](C(=O)CN3CCN(c4cc(N5CCCC5)nc(N5CCCC5)n4)CC3)CC[C@@H]12,inactive,inactive,inactive,inactive,–,–,–
